Data as given in PubChem BioAssay (NCI).
Values joined by “and” are separate entries in the source; they are usually repeats but may differ in a detail not shown here. Equal entries are not always repeated. The panel holds about 83,000 compounds, 20% with a hit somewhere; the sample as a whole holds those more often.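 Single-dose data. Exposure time 48 hours. Values below 10 considered active.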 Active and inactive are the calls of the source.

Columns and labels:
Test in all cases: NCI-60 one-dose screen, 48 h (100 = growth as untreated, 0 = no growth, -100 = all killed)
Conditions in all cases: 10 µM unless noted
[1] = tested on: NCI-H23 lung
[2] = tested on: NCI-H226 lung
[3] = tested on: NCI-H322M lung
[4] = tested on: HOP-62 NSCLC
[5] = tested on: NCI-H460 lung
[6] = tested on: HOP-92 NSCLC
[7] = tested on: NCI-H522 lung
[8] = tested on: A549/ATCC NSCLC
[9] = tested on: 786-0 renal
[10] = tested on: COLO 205 colon
[11] = tested on: DU-145 prostate
[12] = tested on: K-562 leukemia
[13] = tested on: MALME-3M melanoma
[14] = tested on: MDA-MB-231 breast
[15] = tested on: RXF 393 renal
[16] = tested on: SF-268 CNS
[17] = tested on: SF-295 CNS
[18] = tested on: SF-539 CNS
[19] = tested on: UACC-257 melanoma
[20] = tested on: M14 melanoma

Measured: growth

C[C@]12CC[C@H]3[C@@H](C[C@@H]4SC(Nc5ccccc5)=N[C@@]45C/C(=N/O)CC[C@]35C)[C@@H]1CCC2=O
inactive: [1] 79.5% | [2] 114% | [3] 94.5% | [4] 94% | [5] 56.4% | [6] 107% | [7] 71.5% | [8] 88.9% | [9] 18.4% | [10] 97% | [11] 29.8% | [12] 12.5% | [13] 83.8% | [14] 78.2% | [15] 28.8% | [16] 57.7% | [17] 55.7% | [18] 44.2% | [19] 99.9%

CCC(=O)C(CC(C)N1CCCCCC1)(c1ccccc1)c1ccccc1 (stereo unspecified)
inactive: [1] 91.6% | [2] 92.6% | [3] 84.7% | [4] 85.6% | [5] 103% | [6] 65.9% | [7] 83% | [8] 87.8% | [9] 87.4% | [10] 93% | [11] 102% | [12] 82.6% | [13] 93.6% | [14] 92.4% | [15] 129% | [16] 104% | [17] 89.7% | [18] 98.6% | [19] 100%

CC(=O)OC1CC2(O)C(CCC3(C)C(c4ccc(=O)oc4)CCC32O)C2(C)CCC(OC3OC(CO)C(O)C(O)C3O)C=C12 (stereo unspecified)
active: [1] -57.2% | [2] -91.6% | [3] -81.6% | [4] -70.7% | [5] -75.3% | [6] -24.2% | [7] -39.2% | [8] -72.9% | [9] -74.6% | [10] -47.1% | [11] -100% | [12] -30.4% | [13] -43.7% | [14] -20.3% | [15] -45% | [16] -97.4% | [17] -62.2% | [18] -97.9% | [19] -62.3%

CC[C@H](C)[C@H](NC(=O)CN(C)C)C(=O)N(C)[C@H](C[C@@H](OC(C)=O)c1nc(C(=O)NC23CC(C(=O)OC)(C2)C3)cs1)C(C)C
active: [5] 7.29% | [10] -35.8% | [11] 9.21% | [12] 9.47% | [14] 1.51% | [15] 8.43% | [18] -8.6% | [20] -8.54%
inactive: [1] 33.3% | [2] 35.2% | [3] 39.2% | [4] 20.1% | [6] 57.2% | [7] 12% | [8] 19.3% | [9] 26.4% | [13] 50.9% | [16] 21.8% | [17] 13.8% | [19] 46.8%

CN(C)C(=S)SSC(=S)N(C)C
inactive: [1] 98.9% and 138% | [2] 99.3% and 110% | [3] 75.3% and 94.9% | [4] 111% and 112% | [6] 102% | [7] 25.3% and 24.4% | [8] 80% and 71.6% | [9] 107% and 101% | [10] 63.1% and 70.6% | [11] 105% and 125% | [12] 105% | [13] 65.5% and 90.9% | [14] 112% and 98.5% | [15] 104% and 128% | [16] 102% and 113% | [17] 75% and 96.9% | [18] 100% and 112% | [19] 77.7% and 103%
-20.9% (active) and 92.9% (inactive): [5]

C[C@]12CCc3sc(Nc4ccc(F)cc4F)nc3C1=CC[C@@H]1[C@@H]2CC[C@]2(C)C(=O)CC[C@@H]12
active: [9] -27.7% | [12] 2.15% | [15] 5.6%
inactive: [1] 66.2% | [2] 84.2% | [3] 84.5% | [4] 87.1% | [5] 60.9% | [6] 77.1% | [7] 42.6% | [8] 61.7% | [10] 54.3% | [11] 24% | [13] 69.5% | [14] 76.1% | [16] 70.7% | [17] 51% | [18] 49.6% | [19] 71.9% | [20] 57.8%

C[C@]12CC[C@H]3[C@@H](CC=C4c5nc(-c6ccc(Br)cc6)sc5CC[C@@]43C)[C@@H]1CC[C@@H]2O
inactive: [1] 88.4% | [2] 100% | [3] 94.7% | [4] 106% | [5] 106% | [6] 130% | [7] 97.5% | [8] 106% | [9] 45% | [10] 119% | [11] 108% | [12] 76.7% | [13] 103% | [14] 89.5% | [16] 90.2% | [17] 63.5% | [19] 114%
active: [15] 3.87% | [18] 9.53%

Cc1cc(N(CCCl)CCCl)ccc1/C=N\NC(=O)c1cccnc1
-36.1% (active) and 11.8% (inactive): [2]
inactive: [1] 66.1% and 73.8% | [3] 108% and 97.9% | [4] 80.4% and 87.5% | [5] 21.2% and 28.7% | [6] 88.9% and 94.3% | [7] 82.3% and 105% | [8] 73.5% and 82.5% | [9] 81.1% and 84% | [10] 94.1% and 102% | [11] 75.6% and 75.4% | [12] 85.2% and 91.8% | [13] 107% | [14] 112% and 94.5% | [15] 100% and 85.6% | [16] 80.4% and 72.5% | [17] 49.6% | [18] 54.2% and 73.7% | [19] 84.9% and 88.6%

Cc1cc[c-]cc1.Fc1c[c-]c(-c2ccccn2)c(F)c1.N#CCC[PH+](CCC#N)c1ccccc1.[Pt+2]
inactive: [1] 34.3% | [2] 72.3% | [3] 79.4% | [4] 116% | [5] 43.1% | [6] 16.3% | [7] 16% | [8] 50.5% | [9] 48.9% | [10] 12.5% | [11] 57.6% | [12] 11.6% | [14] 13.7% | [16] 46% | [17] 85.2% | [18] 48.3% | [19] 62.4%
active: [13] 0.385% | [15] -36%

COC(=O)C1=CCCN(C)C1
inactive: [1] 104% and 101% | [2] 100% and 101% | [3] 96.2% and 82.7% | [4] 109% | [5] 110% and 106% | [6] 76.9% | [7] 96.8% and 73.1% | [8] 101% | [9] 100% and 101% | [10] 114% and 121% | [11] 111% and 112% | [12] 93.2% and 104% | [13] 96.2% and 109% | [14] 115% and 107% | [15] 102% and 106% | [16] 116% and 104% | [17] 97.9% and 98.3% | [18] 103% and 109% | [19] 96.8%

Nc1cccnc1
inactive: [1] 109% | [2] 107% | [3] 105% | [4] 104% | [5] 115% | [6] 101% | [7] 91.6% | [8] 106% | [9] 109% | [10] 115% | [11] 125% | [12] 105% | [13] 120% | [14] 110% | [15] 126% | [16] 108% | [17] 122% | [18] 113% | [19] 82.9%

O=C(O)C1C(C(=O)O)C2(Cl)C(Cl)=C(Cl)C1(Cl)C2(Cl)Cl (stereo unspecified)
inactive: [1] 96.8% and 100% | [2] 98.5% and 114% | [3] 106% and 117% | [4] 99.6% and 111% | [5] 101% and 111% | [6] 94.3% and 94.8% | [7] 97.2% and 123% | [8] 104% and 95.8% | [9] 111% and 99.2% | [10] 101% and 119% | [11] 107% and 120% | [12] 113% and 115% | [13] 104% and 102% | [14] 111% and 102% | [15] 103% and 130% | [16] 105% and 106% | [17] 101% and 113% | [18] 88.5% | [19] 102% and 104% | [20] 102% and 109%

N#CC(C#N)=Cc1cccc(F)c1
inactive: [1] 102% | [2] 103% | [3] 104% | [4] 95.2% | [5] 105% | [6] 130% | [7] 99.4% | [8] 100% | [9] 103% | [10] 115% | [11] 105% | [12] 96.8% | [13] 110% | [14] 109% | [15] 110% | [16] 99.7% | [17] 105% | [18] 105% | [19] 107% | [20] 107%
